AMA1-RON2 inh: AMA1-RON2 (P. falciparum) interaction inhibition | AlphaScreen AMA1-biotinylated RON2 peptide binding | Potency, µM (titrated, usually from 58.2 µM), most hits filed as inhibitors | 0.2% of 360,000 active | AID 720542; further: nearly all actives have a fitted effect of over 45% in size
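AMA1 (3D7) with his tag at 25 nM final met compounds first, then biotinylated RON2 peptide at 25 nM; detection used donor plus acceptor beads, 10 µg/mL apiece, read by AlphaScreen after 30 min at room temperature.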
RE007 growth inh: less growth of the S. pombe RE007 Vpr strain | S. pombe RE007 Vpr strain, BacTiter-Glo ATP luminescence, 24 h | Potency, µM (highest dose often 92.2 µM), usual class: inhibitors | 0.21% of 360,000 active; active means well fitted falling curve with a large enough effect; inconclusive means small, poorly fitted or top-dose-only effect; inactive means no such curve, though single readings can be large or run the other way; further: nearly all actives have a fitted effect of over 50% in size
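Fission yeast strain RE007, carrying one chromosomally integrated HIV-1 vpr copy, was seeded at OD 0.01 in PMG+AL medium with 23 nL pinned compound. After 24 h at 30 °C and 99% humidity, viability was read by BacTiter-Glo luminescence.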
AmpC inh detg: inhibitors of E. coli AmpC beta-lactamase with detergent | P00811 | Potency, µM (titrated, usually from 114 µM), usual class: inhibitors | AmpC hydrolysis of nitrocefin, absorbance 480 nm, 0.01% Triton | 0.041% of 370,000 active; further: nearly all actives have a fitted effect of over 25% in size
Target sequence (P00811 whole entry, looked up): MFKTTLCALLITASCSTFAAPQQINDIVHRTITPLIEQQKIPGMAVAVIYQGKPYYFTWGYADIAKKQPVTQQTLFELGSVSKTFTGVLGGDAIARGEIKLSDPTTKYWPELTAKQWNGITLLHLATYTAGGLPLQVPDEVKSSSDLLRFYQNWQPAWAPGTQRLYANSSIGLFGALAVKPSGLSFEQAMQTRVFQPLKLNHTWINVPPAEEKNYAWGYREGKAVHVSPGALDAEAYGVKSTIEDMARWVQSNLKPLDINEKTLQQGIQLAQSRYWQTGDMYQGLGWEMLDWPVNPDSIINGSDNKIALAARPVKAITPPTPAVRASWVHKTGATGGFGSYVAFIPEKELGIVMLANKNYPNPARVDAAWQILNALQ
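AmpC (5.3 nM in the dispensed reagent) in 20 mM phosphate pH 7.0 with 0.01% (detergent screen) or 0.0001% Triton X-100 was preincubated with compounds for 15 min at room temperature. Nitrocefin was then added from an 800 uM solution, and hydrolysis was followed at 480 nm.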
AmpC inh no detg: inhibitors of E. coli AmpC beta-lactamase without detergent; Potency, µM (highest dose often 57.1 µM), hits mostly inhibitors; AmpC nitrocefin hydrolysis, absorbance 480 nm, 0.0001% Triton; AID 485341; 0.52% of 330,000 active; P00811; further: nearly all actives have a fitted effect of over 20% in size
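20 mM phosphate pH 7.0 + 0.01% (detergent screen) or 0.0001% Triton X-100; 5.3 nM AmpC reagent; cpd preinc 15 min RT; nitrocefin (800 uM stock) to start; A480 q20 s × 4 min; Activity was normalised to no-enzyme and no-compound control wells.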
Sm TGR inh: blocks Schistosoma mansoni thioredoxin glutathione reductase | Potency, µM (top dose mostly 114 µM), hits mostly inhibitors | purified TGR, DTNB reduction, TNB absorbance 405 nm | 3% of 360,000 active | AID 485364 | Q962Y6; further: nearly all actives have a fitted effect of over 60% in size
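TGR 20 nM + NADPH 100 uM (dispensed conc.), cpd preinc 15 min RT; start with NADPH (500 uM addition) then DTNB (15 mM addition). Kinetic TNB absorbance, 405 nm filter. Four-parameter Hill fit across titration.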
Numbers stand for hits; . = inactive; ? = inconclusive; / = no result given; [ ] = remark or other dose. Most compounds without a hit are left out; they make up all but 3.2% or so of the library. Unless noted, the call rests on the fitted dose curve; in most records, active means well fitted curve in the direction sought with a large enough effect; inconclusive means small, poorly fitted or top-dose-only effect, or another doubt; inactive means no such curve, though single readings can be large; an effect the other way counts as inactive or inconclusive.

SMILES | AMA1-RON2 inh | RE007 growth inh | AmpC inh detg | AmpC inh no detg | Sm TGR inh
Cc1ccc(C)c(S(=O)(=O)N2CCN(Cc3cc4c(cc3O)OCO4)CC2)c1 | ? | . | . | . | 0.631µM
O=[N+]([O-])c1ccccc1S(=O)(=O)N1CCN(Cc2cc3c(cc2O)OCO3)CC1 | ? | . | . | . | 0.562µM
CCCCCn1c(=O)[nH]c2cc(C(=O)Nc3ccc(F)c(F)c3)ccc2c1=O | / | / | . | / | .
Cc1[nH]c2ccccc2c1C(=O)C(C)OC(=O)c1ccccc1NCCO (stereo not given) | . | . | ? | 28µM | .
CCOC(=O)/C=C/C(=O)Nc1cccc([N+](=O)[O-])c1 | . | 8.9µM | . | . | 0.71µM
CCOC(=O)C1CCN(C(C)C(=O)c2c[nH]c3ccccc23)CC1 (stereo not given) | . | . | . | . | .
CC1(C)CC2(CC(c3ccccc3F)c3ccc(O)c(O)c3O2)NC(=S)N1 (stereo not given) | . | . | . | . | 1.1µM
Cc1ccc(C)c(NS(=O)(=O)c2ccc3oc(=O)c4ncn(C)c4c3c2)c1 | / | / | . | / | .
CCN(CC(=O)Nc1ccc(NC(C)=O)cc1)C(=O)/C=C/c1cn(-c2ccccc2)nc1-c1cccs1 | . | . | ? | 25µM | .
COc1cc(C(c2c(O)nc(SC)[nH]c2=O)c2c(O)nc(SC)[nH]c2=O)cc(OC)c1OC | . | . | ? | . | 1.78µM
Cc1ccc(-n2c(=O)c3oc4ccccc4c3n(CC(=O)Nc3ccccc3)c2=O)cc1C | / | / | . | / | .
Cc1cccc(N=Cc2[nH]c3ccc(Br)c(Cl)c3c2O)c1 | .[11.6 µM] | . | . | . | ?
CC1Cc2ccccc2N1CC(=O)Nc1ccc(N2CCOCC2)cc1 (stereo not given) | . | . | . | . | .
Cn1nc(-c2ccccn2)nc2c(=O)n(C)c(=O)nc1-2 | 8.9µM | . | . | . | ?
CS(=O)(=O)Nc1cccc(C2=NN(S(=O)(=O)c3ccccc3)C(c3ccco3)C2)c1 (stereo not given) | . | . | . | . | 20µM
CC(=O)OC(C(=O)NCc1ccco1)c1ccncc1 (stereo not given) | . | . | . | . | 44.7µM
Cc1ccc(NC(=O)c2cccc(NC(=O)N3CCSc4ncccc43)c2)cc1F | / | / | . | / | .
C#CCNC(=O)C1=C[C@H](c2ccc(Br)cc2)C[C@H](OCc2ccc(CO)cc2)O1 | . | . | . | . | ?
COCCNC(=O)c1ccc2c(=O)n(CCc3ccccc3)c(SCC(=O)CC(=O)OC)nc2c1 | / | / | . | / | .
O=C(c1ccccc1F)N1c2nc(-c3ccco3)nn2C2(CCCCC2)[C@@H]2CCCC[C@@H]21 | / | / | . | / | 10µM
CCOc1ccc(NC(=S)NCc2ccco2)cc1 | . | . | . | . | .
Cc1c(C(=O)NCCSCc2ccccc2Cl)cccc1[N+](=O)[O-] | . | . | . | 0.25µM | .
COc1ccc(-n2ccnc(NCc3ccc(C)cc3)c2=O)cc1OC | / | / | . | / | .
N#CC(C#N)=Cc1ccc(OC(=O)c2ccccn2)cc1 | . | . | . | . | 8.9µM
CCOC(=O)c1ccc(S(=O)(=O)N2CCN(Cc3cc4c(cc3O)OCO4)CC2)cc1 | .[11.6 µM] | . | . | . | 0.355µM
SMILES | AMA1-RON2 inh | RE007 growth inh | AmpC inh detg | AmpC inh no detg | Sm TGR inh
COc1ccc(Br)cc1CNC(=O)c1cnc2sc(N3CCCC3)nn2c1=O | / | / | . | / | .
CCCn1c2ccccc2c2cnn(CC(=O)NCc3ccccc3Cl)c(=O)c21 | / | / | . | / | .
COc1ccccc1Cn1ccn(CC(=O)Nc2c(C)cc(C)cc2C)c(=O)c1=O | / | / | . | / | .
O=C(CCS(=O)(=O)c1ccccc1)N(Cc1cccnc1)c1nc2c(Cl)cccc2s1 | / | / | . | / | 1.6µM
CCOC(=O)/C=C/C(=O)OCC(=O)Nc1ccc([N+](=O)[O-])cc1 | . | . | . | . | 4µM
Fc1ccc(-c2nc3ccncc3[nH]2)cc1 | . | . | . | . | .
COC(=O)c1ccc(NC(=O)CN(C)S(=O)(=O)c2ccc(Br)s2)cc1 | / | / | . | / | .
CCOC(=O)c1ccc(NC(=O)CN2Cc3ccccc3C2=O)cc1 | / | / | . | / | .
CC(=O)Nc1cccc(C(=O)/C=C/c2ccco2)c1 | . | . | . | . | 28.2µM
O=C(O)CCc1ccc(-c2cccs2)o1 | . | ? | . | . | 0.71µM
COc1ccc(OC)c(S(=O)(=O)Nc2ccc(O)c3ccccc23)c1 | . | . | . | . | 10µM
O=C1CCn2c1c(O)c1ccccc1c2=O | . | . | / | / | /
O=C(NC(=S)NCc1ccccc1)c1ccccc1F | . | .[3.69 µM] | . | . | ?
O=S(=O)(c1ccc(Cl)cc1)c1snnc1-c1ccccc1 | . | . | ? | . | 13µM
Cn1cc(S(=O)(=O)N2CCCC2)cc1C(=O)Nc1ccc(C(F)(F)F)cc1 | / | / | . | / | .
CCOC(=O)CNc1ccc2c(c1)OCO2 | . | . | ? | . | 50µM
CC(C)CNC(=O)C(=O)Nc1c2c(nn1-c1ccccc1)CS(=O)(=O)C2 | / | / | . | / | .
COC(=O)c1sc(N2C(=O)c3oc4cc(C)c(C)cc4c(=O)c3C2c2ccccc2F)nc1C (stereo not given) | / | / | . | / | .
Cc1cccc(C(=O)Nc2nc(-c3ccc(Br)cc3)ns2)c1 | / | / | . | / | .
Cn1nnnc1SCC(=O)N1N=C(c2ccc(Cl)cc2)CC1c1ccco1 (stereo not given) | . | . | / | . | /
Cc1cc(S(=O)(=O)NCC(c2ccco2)S(=O)(=O)c2ccccc2)ccc1F (stereo not given) | / | / | . | / | ?
Cc1ccc(N2CSC3=C(C#N)C(c4cccs4)CC(=O)N3C2)cc1 (stereo not given) | . | . | ? | . | .
O=C1C2C3C=CC(C4CC34)C2C(=O)N1c1ccc2c(c1)OCO2 (stereo not given) | . | . | . | . | 45µM
Cc1sc2nc(CN3CCOCC3)nc(Oc3ccc(NC(=O)c4ccco4)cc3)c2c1C | . | . | ? | . | 28.2µM
CC(OC(=O)c1ccc(NC(=O)CC#N)cc1)C(=O)Nc1nc(-c2ccccc2)cs1 (stereo not given) | . | . | ? | . | .
SMILES | AMA1-RON2 inh | RE007 growth inh | AmpC inh detg | AmpC inh no detg | Sm TGR inh
CCc1ccc(C2CC(=O)N3CN(c4ccccc4)CSC3=C2C#N)cc1 (stereo not given) | . | . | ? | ? | 35µM
COC(=O)N/N=C(C)\C=C\c1ccco1 | . | . | . | . | 44.7µM
Cc1ccc(-n2c3c(cc(C(=O)Nc4ccccc4C(N)=O)c2=O)C(=O)CC(C)(C)C3)cc1 | / | / | . | / | .
Cc1ccc(S(=O)(=O)NC2OC(=O)C(Cl)=C2Cl)cc1 (stereo not given) | . | . | . | . | 2.8µM
O=c1[nH]c(Nc2ccc(F)cc2)cc2ccccc12 | . | . | . | . | 35µM
Cc1ccc(C(=O)NC(=S)Nc2cccnc2Cl)cc1 | . | . | . | . | 16µM
